Test results reported in PubChem BioAssay (NCATS).
Results filed as inconclusive are left out. Active and inactive are the calls of the source. Calls follow the shape of the dose curve; as a rule, active = well fitted cell-killing curve with a large enough effect; inconclusive = small, poorly fitted or top-dose-only effect, or effect the other way; inactive = no such curve, though single readings can be large or run the other way. Residues, ends and D or L forms follow the SMILES beside them. *: point of attachment. Cbz = O=C(OCc1ccccc1)*

Assays:
[1] = Quantitative High-Throughput drug screen in 47 multiple myeloma cell lines against the NCATS MIPE library collection: OCIMY7_PLB cell viability assay (AID 1918987); details: OCI-MY7 myeloma viability, CellTiter-Glo ATP, 48 h; viability (% of DMSO): at 45.8 µM (top of the series); also: nearly all actives have a fitted effect of over 65% in size
Summary of the method: (§1)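 Inhibition of viability over 48 h was scored by ATP content (CellTiter-Glo) in 500-cell wells. Zero and full viability were defined by media-only and DMSO-only wells.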

[2] = Quantitative High-Throughput drug screen in 47 multiple myeloma cell lines against the NCATS MIPE library collection: OCIMY5_PLB cell viability assay (AID 1918988); also: nearly all actives have a fitted effect of over 65% in size
Summary of the method: as §1

[3] = Quantitative High-Throughput drug screen in 47 multiple myeloma cell lines against the NCATS MIPE library collection: OPM1_PLB cell viability assay (AID 1918989); also: nearly all actives have a fitted effect of over 40% in size
Summary of the method: as §1

[4] = Quantitative High-Throughput drug screen in 47 multiple myeloma cell lines against the NCATS MIPE library collection: SKMM1_PLB cell viability assay (AID 1919863); details: SKMM1 myeloma viability, CellTiter-Glo ATP, 48 h; viability: hits give low values; also: nearly all actives have a fitted effect of over 35% in size
Summary of the method: as §1

[5] = Quantitative High-Throughput drug screen in 47 multiple myeloma cell lines against the NCATS MIPE library collection: XG6_PLB cell viability assay (AID 1919865); also: nearly all actives have a fitted effect of over 40% in size
Summary of the method: as §1

[6] = Quantitative High-Throughput drug screen in 47 multiple myeloma cell lines against the NCATS MIPE library collection: XG1_PLB cell viability assay (AID 1919866); also: nearly all actives have a fitted effect of over 35% in size
Summary of the method: as §1

[7] = Quantitative High-Throughput drug screen in 47 multiple myeloma cell lines against the NCATS MIPE library collection: VP6_DJ cell viability assay (AID 1919867); also: nearly all actives have a fitted effect of over 40% in size
Summary of the method: as §1

[8] = Quantitative High-Throughput drug screen in 47 multiple myeloma cell lines against the NCATS MIPE library collection: UTMC2_PLB cell viability assay (AID 1919868); details: CellTiter-Glo ATP luminescence, 48 h; viability (% of DMSO control): at 45.8 µM (top of the series); also: nearly all actives have a fitted effect of over 55% in size
Summary of the method: as §1

[9] = Quantitative High-Throughput drug screen in 47 multiple myeloma cell lines against the NCATS MIPE library collection: PE2_PLB cell viability assay (AID 1919869); also: nearly all actives have a fitted effect of over 35% in size
Summary of the method: as §1

[10] = Quantitative High-Throughput drug screen in 47 multiple myeloma cell lines against the NCATS MIPE library collection: U266_ATCC cell viability assay (AID 1919864); also: nearly all actives have a fitted effect of over 35% in size
Summary of the method: as §1

Measured: Potency
Potency is read from the fitted curve at half-maximal effect.

CC(C)C[C@@H](C=O)NC(=O)[C@H](CC(C)C)NC(=O)[C@H](CC(C)C)NC(=O)OCc1ccccc1 (Cbz-Leu-Leu-Leu-aldehyde)
active: [1] 296 nM | [2] 372 nM | [3] 296 nM | [4] 1180 nM | [5] 105 nM | [6] 148 nM | [7] 132 nM | [8] 1180 nM | [9] 209 nM

CCC(C=C[C@@H]1OC(=O)C=C[C@H]1C)=C[C@H](C)CC=CC(C)=C[C@@H](C)C(=O)[C@@H](C)[C@H](O)[C@@H](C)CC(C)=CC(=O)O
active: [1] 39.2 nM | [2] 9.8 nM | [3] 31.1 nM | [10] 24.7 nM | [5] 15.6 nM | [6] 24.7 nM | [7] 13.9 nM | [8] 17.5 nM | [9] 19.6 nM

COc1cc(CCc2cc(NC(=O)c3ccc(N4C[C@@H](C)N[C@@H](C)C4)cc3)n[nH]2)cc(OC)c1
active: [1] 18700 nM | [2] 16600 nM | [3] 14800 nM | [10] 20900 nM | [5] 8330 nM | [6] 14800 nM | [7] 7430 nM | [8] 4180 nM | [9] 11800 nM

COC[C@H](NC(=O)c1cnc(C)s1)C(=O)N[C@@H](COC)C(=O)N[C@@H](Cc1ccccc1)C(=O)[C@@]1(C)CO1
active: [1] 52.6 nM | [2] 37.2 nM | [3] 118 nM | [10] 74.3 nM | [5] 59 nM | [6] 74.3 nM | [7] 66.2 nM | [8] 1050 nM | [9] 83.3 nM

O=C(O)C[C@H](O)C[C@H](O)C=Cc1c(C2CC2)nc2ccccc2c1-c1ccc(F)cc1
active: [1] 2350 nM | [2] 20900 nM | [3] 2640 nM | [4] 11800 nM | [5] 18700 nM | [6] 3320 nM | [7] 16600 nM | [8] 9350 nM | [9] 4690 nM

c1cc(N[C@@H]2CCNC2)nc(-c2cnc3ccc(-c4cn[nH]c4)cn23)c1
active: [1] 7430 nM | [2] 13200 nM | [3] 16600 nM | [4] 26400 nM | [5] 2640 nM | [6] 5260 nM | [7] 14800 nM | [8] 4690 nM | [9] 2350 nM

C=Cc1c(C)c2cc3nc(cc4[nH]c(cc5nc(cc1[nH]2)C(C)=C5CCC(=O)O)c(CCC(=O)OC)c4C)[C@@]1(C)C3=CC=C(C(=O)OC)[C@H]1C(=O)OC
active: [1] 662 nM | [2] 41.8 nM | [3] 372 nM | [4] 743 nM | [5] 33.2 nM | [6] 93.5 nM | [7] 118 nM | [8] 105 nM | [9] 209 nM

CCOC(=O)C1=C(C)NC(=S)NC1c1cccc(O)c1 (stereo not given)
active: [1] 105 nM | [2] 23.5 nM | [3] 29.6 nM | [4] 52.6 nM | [5] 29.6 nM | [6] 66.2 nM | [7] 29.6 nM | [8] 37.2 nM | [9] 14.8 nM

CNC(=O)c1ccc(Nc2cc(Nc3ccccc3S(=O)(=O)C(C)C)c3cc[nH]c3n2)nc1
active: [1] 833 nM | [2] 4690 nM | [3] 1660 nM | [10] 1480 nM | [5] 662 nM | [6] 296 nM | [7] 526 nM | [8] 418 nM | [9] 1180 nM

C#Cc1cccc(Nc2ncnc3cc(OCCOC)c(OCCO)cc23)c1
active: [1] 1870 nM | [2] 3320 nM | [3] 13200 nM | [10] 16600 nM | [9] 1050 nM

N#CC(=Cc1ccc(O)c(O)c1)C(=O)NCc1ccccc1
active: [1] 5900 nM | [2] 20900 nM | [3] 9350 nM | [10] 26400 nM | [5] 8330 nM | [7] 18700 nM | [9] 14800 nM

N#CC(=C(N)Sc1ccc(N)cc1)c1ccccc1C(F)(F)F
active: [1] 148 nM | [2] 16600 nM | [4] 7430 nM | [6] 2960 nM | [9] 2960 nM

CN1CCc2c(c3ccccc3n2Cc2ccc(C(=O)NO)cc2)C1
active: [1] 9350 nM | [2] 18700 nM | [3] 16600 nM | [5] 8330 nM | [6] 11800 nM | [7] 9350 nM | [8] 2640 nM | [9] 23500 nM

c1cncc(CN2CCC(n3ncc4c(N5CCOCC5)nc(-c5ccc6[nH]ccc6c5)nc43)CC2)c1
active: [1] 9350 nM | [2] 13200 nM | [4] 23500 nM | [5] 1660 nM | [6] 935 nM | [7] 3320 nM | [9] 1480 nM

CC(C)(N)c1ccc(-c2nc3ccccc3nc2-c2ccccc2)cc1
active: [1] 7430 nM | [2] 23500 nM | [3] 5900 nM | [5] 5900 nM | [6] 7430 nM | [7] 7430 nM | [9] 10500 nM
